Assay results: PubChem BioAssay (EPA / NIEHS)
Results filed as inconclusive are left out. Activity calls are given as the source filed them. The calls were made as follows, unless noted: active = hit-call score of the fitted dose curve at least 0.9, where 1 is the maximum; inactive = score below 0.9.

Key:
[1] = biological target: Glucocorticoid receptor (Homo sapiens) (UniProt P04150); test: ATG_GR_TRANS: Attagene TRANS-FACTORIAL HepG2 Assay for human Glucocorticoid Receptor (GR) (AID 2282978; active = hit-call score of the fitted dose curve at least 0.9, where 1 is the maximum;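 also: activators score as hits since higher reporter transcript over DMSO is fitted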); details: HepG2 Attagene TRANS GR reporter, mRNA transcription
Glucocorticoid receptor (Homo sapiens), sequence (P04150 whole entry, looked up, the tested form may be a part): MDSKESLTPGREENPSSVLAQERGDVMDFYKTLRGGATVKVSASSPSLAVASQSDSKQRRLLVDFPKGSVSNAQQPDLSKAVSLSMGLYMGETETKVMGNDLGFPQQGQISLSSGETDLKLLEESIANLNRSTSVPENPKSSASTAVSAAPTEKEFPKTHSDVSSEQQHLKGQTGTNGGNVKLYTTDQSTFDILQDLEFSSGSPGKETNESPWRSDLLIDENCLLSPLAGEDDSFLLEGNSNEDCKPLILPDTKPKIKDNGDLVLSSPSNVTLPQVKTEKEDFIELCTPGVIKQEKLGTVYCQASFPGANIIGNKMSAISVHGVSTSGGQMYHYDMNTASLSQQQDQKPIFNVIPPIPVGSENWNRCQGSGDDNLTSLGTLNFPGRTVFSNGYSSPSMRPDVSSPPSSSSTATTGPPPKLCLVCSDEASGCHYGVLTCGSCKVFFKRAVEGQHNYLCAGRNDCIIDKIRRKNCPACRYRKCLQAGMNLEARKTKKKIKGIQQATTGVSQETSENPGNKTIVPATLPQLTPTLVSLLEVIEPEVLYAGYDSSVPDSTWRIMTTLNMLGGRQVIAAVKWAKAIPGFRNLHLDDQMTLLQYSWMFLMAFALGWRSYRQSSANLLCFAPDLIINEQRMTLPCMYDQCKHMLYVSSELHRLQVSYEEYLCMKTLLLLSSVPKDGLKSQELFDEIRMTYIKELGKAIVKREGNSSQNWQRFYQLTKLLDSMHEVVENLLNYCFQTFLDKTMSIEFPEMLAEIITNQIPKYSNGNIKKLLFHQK
In short: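 In this trans-factorial format, exogenous NR-GAL4 chimeric proteins in transfected HepG2 cells regulate GAL4-UAS reporter transcription. After 24 h treatment, reporter mRNA induction relative to DMSO is read by RT-PCR and capillary electrophoresis.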

[2] = biological target: Oxysterols receptor LXR-beta (Homo sapiens) (UniProt P55055); test: ATG_LXRb_TRANS: Attagene TRANS-FACTORIAL HepG2 Assay for human Liver X Receptor beta (LXRb) (AID 2282981; active = hit-call score of the fitted dose curve at least 0.9, where 1 is the maximum); details: HepG2 Attagene TRANS GAL4-LXRb reporter, mRNA
Oxysterols receptor LXR-beta (Homo sapiens), sequence (P55055 whole entry, looked up, the tested form may be a part): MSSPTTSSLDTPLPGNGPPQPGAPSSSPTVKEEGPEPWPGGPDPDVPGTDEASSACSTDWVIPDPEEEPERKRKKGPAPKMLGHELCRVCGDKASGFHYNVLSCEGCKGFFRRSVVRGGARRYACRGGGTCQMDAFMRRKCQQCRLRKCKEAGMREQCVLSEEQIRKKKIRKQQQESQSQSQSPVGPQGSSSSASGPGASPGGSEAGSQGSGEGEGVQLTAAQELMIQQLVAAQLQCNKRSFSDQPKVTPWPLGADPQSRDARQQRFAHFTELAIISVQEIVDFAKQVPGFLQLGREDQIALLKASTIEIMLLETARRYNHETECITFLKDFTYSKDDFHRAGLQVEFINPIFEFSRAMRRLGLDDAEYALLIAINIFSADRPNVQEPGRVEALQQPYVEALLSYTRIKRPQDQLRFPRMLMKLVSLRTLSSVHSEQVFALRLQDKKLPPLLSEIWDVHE
In short: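 HepG2 cells transiently transfected with multiple reporter transcription units carrying chimeric NR-Gal4 proteins acting on GAL4-UAS reporters; compound exposure 24 h. Reporter mRNA quantified by RT-PCR, 6-FAM labelling, HpaI digestion and capillary electrophoresis; gain of signal versus DMSO.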

[3] = ATG_M_32_TRANS: Attagene TRANS-FACTORIAL HepG2 Assay for M32 Transcription Factor (Internal Marker) (AID 2282984; active = hit-call score of the fitted dose curve at least 0.9, where 1 is the maximum;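 also: transcript level of a background control reporter unit measured by RT-PCR and capillary electrophoresis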); details: HepG2 Attagene TRANS M32 internal marker reporter
In short: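 HepG2 cells transiently transfected with multiple GAL4-UAS reporter transcription units, dosed for 24 hours; reporter mRNA quantified by RT-PCR, 6-FAM primer extension, HpaI digestion and capillary electrophoresis. Gain-of-signal fitted versus DMSO baseline; internal background-control marker.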

[4] = biological target: Nuclear receptor subfamily 4 group A member 2 (Homo sapiens) (UniProt P43354); test: ATG_NURR1_TRANS: Attagene TRANS-FACTORIAL HepG2 Assay for human Nuclear Receptor Related Protein 1 (NURR1) (AID 2282985; active = hit-call score of the fitted dose curve at least 0.9, where 1 is the maximum); details: HepG2 Attagene TRANS reporter, mRNA readout
Nuclear receptor subfamily 4 group A member 2 (Homo sapiens), sequence (P43354 whole entry, looked up, the tested form may be a part): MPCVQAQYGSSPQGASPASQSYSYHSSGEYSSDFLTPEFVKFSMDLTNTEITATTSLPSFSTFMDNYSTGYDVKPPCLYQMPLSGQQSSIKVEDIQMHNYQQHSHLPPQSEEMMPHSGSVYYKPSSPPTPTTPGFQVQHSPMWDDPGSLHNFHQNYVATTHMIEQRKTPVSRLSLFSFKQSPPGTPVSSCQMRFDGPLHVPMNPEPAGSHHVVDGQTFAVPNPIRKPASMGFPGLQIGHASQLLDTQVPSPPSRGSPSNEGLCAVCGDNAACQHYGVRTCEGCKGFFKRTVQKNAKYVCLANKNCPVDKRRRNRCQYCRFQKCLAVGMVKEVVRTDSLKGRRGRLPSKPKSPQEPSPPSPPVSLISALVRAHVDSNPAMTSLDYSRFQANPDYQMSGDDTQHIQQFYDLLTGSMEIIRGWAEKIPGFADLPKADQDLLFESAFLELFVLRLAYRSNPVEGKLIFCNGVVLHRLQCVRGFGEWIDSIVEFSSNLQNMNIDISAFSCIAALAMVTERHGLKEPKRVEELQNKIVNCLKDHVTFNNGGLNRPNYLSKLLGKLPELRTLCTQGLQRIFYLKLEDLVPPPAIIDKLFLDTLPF
In short: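 HepG2 cells transiently transfected with GAL4-UAS reporter units and chimeric NR-Gal4 constructs; chemical exposure 24 h. Reporter mRNA quantified by RT-PCR, fluorescent labelling and capillary electrophoresis; gain of signal fitted relative to DMSO baseline.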

[5] = biological target: Transcriptional activator Myb (Homo sapiens) (UniProt P10242); test: ATG_Myb_CIS: Attagene CIS-FACTORIAL HepG2 Assay for human Myeloblastosis (Myb) Proto-Oncogene Transcription Factor (AID 2282986); details: HepG2 Attagene CIS-FACTORIAL Myb reporter transcription; actives raise or lower the signal
Transcriptional activator Myb (Homo sapiens), sequence (P10242 whole entry, looked up): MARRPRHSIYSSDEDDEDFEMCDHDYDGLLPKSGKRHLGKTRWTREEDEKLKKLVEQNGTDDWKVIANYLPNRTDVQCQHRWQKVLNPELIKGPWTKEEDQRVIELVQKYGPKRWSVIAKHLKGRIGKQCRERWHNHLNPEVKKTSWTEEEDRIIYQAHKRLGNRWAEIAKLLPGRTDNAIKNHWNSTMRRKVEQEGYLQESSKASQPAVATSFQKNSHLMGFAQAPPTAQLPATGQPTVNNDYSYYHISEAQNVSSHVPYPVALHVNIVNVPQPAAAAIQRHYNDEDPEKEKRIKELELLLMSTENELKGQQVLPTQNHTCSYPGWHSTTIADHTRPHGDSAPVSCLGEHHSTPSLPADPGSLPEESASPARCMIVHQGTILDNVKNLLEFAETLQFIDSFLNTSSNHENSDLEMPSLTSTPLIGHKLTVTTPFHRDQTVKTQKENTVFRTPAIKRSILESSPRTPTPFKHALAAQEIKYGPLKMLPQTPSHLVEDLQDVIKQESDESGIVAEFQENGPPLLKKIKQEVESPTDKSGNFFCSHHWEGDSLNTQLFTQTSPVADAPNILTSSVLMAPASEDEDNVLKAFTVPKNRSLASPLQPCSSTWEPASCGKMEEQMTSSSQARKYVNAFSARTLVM
In short: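 Steps: transfect HepG2 with cis-regulated reporter units; dose with chemical for 24 h; isolate RNA, reverse-transcribe, PCR-amplify and FAM-label reporter sequences; digest with HpaI; resolve by capillary electrophoresis. Activity fitted in both directions relative to DMSO.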

[6] = biological target: Nuclear respiratory factor 1 (Homo sapiens) (UniProt Q16656); test: ATG_NRF1_CIS: Attagene CIS-FACTORIAL HepG2 Assay for human Nuclear Respiratory Factor 1 (NRF1) Orphan Gene (AID 2282987); details: HepG2 NRF1 cis-element reporter, Attagene multiplex; actives raise or lower the signal
Nuclear respiratory factor 1 (Homo sapiens), sequence (Q16656 whole entry, looked up, the tested form may be a part): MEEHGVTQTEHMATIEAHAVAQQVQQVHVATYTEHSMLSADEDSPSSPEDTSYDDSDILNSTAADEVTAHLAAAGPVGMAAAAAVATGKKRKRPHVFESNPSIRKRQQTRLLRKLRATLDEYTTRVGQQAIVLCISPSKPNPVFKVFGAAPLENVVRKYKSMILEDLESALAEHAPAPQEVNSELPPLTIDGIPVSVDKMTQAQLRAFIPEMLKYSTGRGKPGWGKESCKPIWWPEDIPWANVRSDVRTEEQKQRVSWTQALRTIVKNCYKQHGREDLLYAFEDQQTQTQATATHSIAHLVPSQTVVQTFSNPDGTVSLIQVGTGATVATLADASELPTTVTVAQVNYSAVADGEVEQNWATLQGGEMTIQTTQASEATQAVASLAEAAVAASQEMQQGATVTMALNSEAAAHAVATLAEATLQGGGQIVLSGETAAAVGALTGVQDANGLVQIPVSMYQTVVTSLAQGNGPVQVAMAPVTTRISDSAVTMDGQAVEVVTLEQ
In short: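 Fluorescence intensity of labelled reporter cDNA fragments, resolved by capillary electrophoresis, served as readout for NRF1 cis-element activity. Transiently transfected HepG2 cells were dosed for 24 hours; activity in either direction was fitted against DMSO negative control.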

[7] = ATG_NFI_CIS: Attagene CIS-FACTORIAL HepG2 Assay for human Nuclear Factor I (NFI) (AID 2282989); details: HepG2 cis-regulatory reporter, NFI response element transcription; actives raise or lower the signal
In short: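 HepG2 cells transiently transfected with cis-element-driven multiplexed reporter transcription units, dosed for 24 h. Reporter mRNA quantified by RT-PCR, fluorescent labelling, HpaI digestion and capillary electrophoresis; bidirectional fit versus DMSO baseline.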

[8] = biological target: Myc proto-oncogene protein (Homo sapiens) (UniProt P01106); test: ATG_Myc_CIS: Attagene CIS-FACTORIAL HepG2 Assay for human Myelocytomatosis (Myc) Proto-Oncogene Transcription Factor (AID 2282990); details: HepG2, Attagene cis-reporter transcription factor activity; actives raise or lower the signal
Myc proto-oncogene protein (Homo sapiens), sequence (P01106 whole entry, looked up): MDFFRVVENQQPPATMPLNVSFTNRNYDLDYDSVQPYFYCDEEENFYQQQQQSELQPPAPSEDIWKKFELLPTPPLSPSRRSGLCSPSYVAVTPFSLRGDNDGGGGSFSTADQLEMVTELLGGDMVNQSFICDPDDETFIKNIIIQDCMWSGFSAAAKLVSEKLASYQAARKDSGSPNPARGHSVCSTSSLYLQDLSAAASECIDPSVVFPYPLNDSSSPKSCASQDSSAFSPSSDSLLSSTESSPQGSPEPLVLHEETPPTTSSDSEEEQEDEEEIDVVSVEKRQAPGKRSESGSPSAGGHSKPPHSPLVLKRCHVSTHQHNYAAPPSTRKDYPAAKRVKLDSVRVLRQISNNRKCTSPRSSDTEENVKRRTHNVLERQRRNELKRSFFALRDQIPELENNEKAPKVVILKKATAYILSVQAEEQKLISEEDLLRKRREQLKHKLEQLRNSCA
In short: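 HepG2 cells transiently transfected with multiple cis-promoter-driven reporter transcription units, so endogenous TF activity is read. After 24 h compound exposure, reporter mRNA was quantified by RT-PCR, 6-FAM labelling, HpaI digestion and capillary electrophoresis; bidirectional fit versus DMSO.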

[9] = ATG_NF_kB_CIS: Attagene CIS-FACTORIAL HepG2 Assay for human Nuclear Factor Kappa B (NF-kB) (AID 2282991); details: HepG2 Attagene cis-factorial NF-kB reporter mRNA; actives raise or lower the signal
In short: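 Endogenous transcription factor activity in HepG2 was captured via cis-regulated reporter constructs; after 24 h dosing, reporter mRNA was reverse-transcribed, amplified, fluorescently labelled and sized by capillary electrophoresis, with activity fitted bidirectionally relative to DMSO.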

[10] = ATG_NRF2_ARE_CIS: Attagene CIS-FACTORIAL HepG2 Assay for human Nuclear Factor Erythroid 2 Related Factor 2 (NFR2) response to Antioxidant Response Elements (ARE) (AID 2282992); details: HepG2 Attagene ARE/NRF2 reporter, transcription factor activity; actives raise or lower the signal;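 as to AC50: reporter mRNA level measured by RT-PCR and capillary electrophoresis fluorescence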
In short: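 HepG2 cells transiently transfected with multiplexed cis-element reporter constructs, 24 h after chemical dosing; reporter mRNA quantified by RT-PCR, fluorescent primer extension, HpaI digestion and capillary electrophoresis. Bidirectional fit relative to DMSO.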

[11] = ATG_Oct_MLP_CIS: Attagene CIS-FACTORIAL HepG2 Assay for human Octamer-Binding Transcription Factor (Oct) (AID 2282993); details: HepG2 Attagene cis-factorial Oct reporter, mRNA; actives raise or lower the signal
In short: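 HepG2 cells transiently transfected with cis-promoter-driven multiplexed reporter transcription units, dosed for 24 h. Reporter mRNA quantified by RT-PCR, fluorescent labelling, HpaI digestion and capillary electrophoresis; bidirectional fits versus DMSO baseline.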

[12] = biological target: Cellular tumor antigen p53 (Homo sapiens) (UniProt P04637); test: ATG_p53_CIS: Attagene CIS-FACTORIAL HepG2 Assay for human p53 Transcription Factor (AID 2282994); details: HepG2 p53 cis-element reporter, Attagene mRNA; actives raise or lower the signal
Cellular tumor antigen p53 (Homo sapiens), sequence (P04637 whole entry, looked up): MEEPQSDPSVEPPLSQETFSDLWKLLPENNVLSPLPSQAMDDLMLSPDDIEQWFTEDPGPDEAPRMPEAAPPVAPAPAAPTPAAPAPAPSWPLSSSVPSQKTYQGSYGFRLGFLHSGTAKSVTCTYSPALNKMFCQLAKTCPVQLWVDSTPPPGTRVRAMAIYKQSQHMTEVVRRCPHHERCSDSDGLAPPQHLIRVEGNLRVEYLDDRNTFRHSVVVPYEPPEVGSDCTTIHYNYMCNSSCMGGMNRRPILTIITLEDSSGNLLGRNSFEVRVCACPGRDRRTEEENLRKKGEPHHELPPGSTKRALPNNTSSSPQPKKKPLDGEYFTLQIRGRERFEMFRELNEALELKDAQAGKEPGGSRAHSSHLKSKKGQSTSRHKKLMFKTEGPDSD
In short: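 HepG2 cells transiently transfected with cis-regulated multiple reporter transcription units, dosed 24 h. Reporter mRNA measured by RT-PCR, 6-FAM primer extension, HpaI digestion and capillary electrophoresis; bidirectional fit relative to DMSO.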

[13] = biological target: Oxysterols receptor LXR-alpha (Homo sapiens) (UniProt Q13133); test: ATG_LXRa_TRANS: Attagene TRANS-FACTORIAL HepG2 Assay for human Liver X Receptor alpha (LXRa) (AID 2282980; active = hit-call score of the fitted dose curve at least 0.9, where 1 is the maximum); details: HepG2 Attagene TRANS reporter, LXRa transactivation
Oxysterols receptor LXR-alpha (Homo sapiens), sequence (Q13133 whole entry, looked up, the tested form may be a part): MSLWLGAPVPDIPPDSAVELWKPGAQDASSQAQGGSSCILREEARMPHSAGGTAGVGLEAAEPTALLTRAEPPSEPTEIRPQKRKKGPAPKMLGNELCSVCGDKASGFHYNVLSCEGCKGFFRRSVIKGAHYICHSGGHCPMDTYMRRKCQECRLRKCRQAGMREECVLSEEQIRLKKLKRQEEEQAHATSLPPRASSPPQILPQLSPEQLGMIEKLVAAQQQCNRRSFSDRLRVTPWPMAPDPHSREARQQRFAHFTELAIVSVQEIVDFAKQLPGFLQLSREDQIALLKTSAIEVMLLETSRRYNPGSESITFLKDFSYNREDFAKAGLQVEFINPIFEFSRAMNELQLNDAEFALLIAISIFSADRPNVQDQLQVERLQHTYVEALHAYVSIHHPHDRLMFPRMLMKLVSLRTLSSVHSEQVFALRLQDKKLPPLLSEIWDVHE
In short: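 Chemical-induced reporter mRNA measured by RT-PCR with fluorescent labelling and capillary electrophoresis after 24 h dosing of transiently transfected HepG2 cells expressing exogenous NR-Gal4 chimeras; increases scored against DMSO baseline.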

[14] = biological target: Hepatocyte nuclear factor 4-alpha (Homo sapiens) (UniProt P41235); test: ATG_HNF4a_TRANS: Attagene TRANS-FACTORIAL HepG2 Assay for human Hepatocyte Nuclear Factor 4 alpha (HNF4a) (AID 2282982; active = hit-call score of the fitted dose curve at least 0.9, where 1 is the maximum); details: HepG2 HNF4a transactivation reporter, mRNA readout
Hepatocyte nuclear factor 4-alpha (Homo sapiens), sequence (P41235 whole entry, looked up, the tested form may be a part): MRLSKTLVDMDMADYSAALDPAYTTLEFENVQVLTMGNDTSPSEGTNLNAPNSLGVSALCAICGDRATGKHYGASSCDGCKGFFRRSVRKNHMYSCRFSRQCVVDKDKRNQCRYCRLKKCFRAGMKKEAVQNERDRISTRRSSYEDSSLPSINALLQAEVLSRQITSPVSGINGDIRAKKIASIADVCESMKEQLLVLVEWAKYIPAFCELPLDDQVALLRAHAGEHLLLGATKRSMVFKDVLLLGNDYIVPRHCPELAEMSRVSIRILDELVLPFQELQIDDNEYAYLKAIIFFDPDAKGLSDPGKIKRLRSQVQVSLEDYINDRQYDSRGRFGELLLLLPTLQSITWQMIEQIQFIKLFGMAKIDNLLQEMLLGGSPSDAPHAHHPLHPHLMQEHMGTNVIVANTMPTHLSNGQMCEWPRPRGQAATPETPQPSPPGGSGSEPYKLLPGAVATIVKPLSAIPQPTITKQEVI
In short: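 HepG2 cells transiently transfected with multiplexed GAL4-UAS reporter units responsive to chimeric NR-GAL4 proteins; compound exposure 24 h. Reporter mRNA quantified by RT-PCR, 6-FAM labelling, HpaI digestion and capillary electrophoresis; gain of signal versus DMSO baseline.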

[15] = ATG_M_06_TRANS: Attagene TRANS-FACTORIAL HepG2 Assay for M06 Transcription Factor (Internal Marker) (AID 2282983; active = hit-call score of the fitted dose curve at least 0.9, where 1 is the maximum;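 also: reporter transcript level by RT-PCR then capillary electrophoresis fluorescence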); details: HepG2 Attagene TRANS M06 internal marker reporter
In short: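 Cells: HepG2, transient multi-reporter transfection. Exposure: 24 h. Detection: RT-PCR, 6-FAM labelling, HpaI digestion (2 h, 37 °C), capillary electrophoresis. Baseline: DMSO.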

[16] = BSK_3C_uPAR: BioMAP Diversity Plus: 3C Assay for Urokinase-type plasminogen activator receptor (uPAR) Biomarker Activity (AID 2282998); details: BioMAP 3C HUVEC, uPAR biomarker ELISA; actives raise or lower the signal
In short: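 Human umbilical vein endothelial primary cells were exposed to test chemical for 24 h. Cell-surface uPAR was then quantified by ELISA, and responses were fitted bidirectionally against DMSO as negative control and baseline.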

[17] = BSK_3C_VCAM1: BioMAP Diversity Plus: 3C Assay for Vascular cell adhesion molecule 1 (VCAM1) Biomarker Activity (AID 2282999); details: BioMAP 3C HUVEC, VCAM1 ELISA, cytokine-stimulated; actives raise or lower the signal
In short: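 Human umbilical vein endothelial cells were dosed with compound for 24 h, after which cell-surface VCAM-1 was quantified by ELISA. Bidirectional curve fitting used DMSO as negative control and activity baseline.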

Measured: AC50

CC(C)(C)c1cc(CCC(=O)OCCSCCOC(=O)CCc2cc(C(C)(C)C)c(O)c(C(C)(C)C)c2)cc(C(C)(C)C)c1O
not listed: [13] | [14] | [15] | [16] | [17]
inactive: all other assays above

CC(C)(CO)CO
not listed: [2] | [3] | [4] | [5] | [9]
inactive: all other assays above

CCCCCCCCCCCCN1CCOCC1
active: [6] 59.8 µM | [10] 33.4 µM | [11] 45.4 µM
not listed: [3] | [4] | [14] | [16] | [17]
inactive: all other assays above

CC1COC(=O)O1 (stereo unspecified)
not listed: [4] | [5] | [9] | [13] | [14] | [16] | [17]
inactive: all other assays above

S=c1[nH][nH]c(=S)s1
inactive: [1] | [13] | [6] | [7] | [8] | [9] | [10] | [11] | [12]

c1coc(CNc2ncnc3nc[nH]c23)c1
active: [10] 33.8 µM
not listed: [4] | [9] | [13] | [14] | [16] | [17]
inactive: all other assays above

CC/C=C\CCOC(=O)C(C)C
not listed: [3] | [4] | [13] | [15] | [16] | [17]
inactive: all other assays above

NC(N)=S
not listed: [2] | [4] | [9] | [14] | [16] | [17]
inactive: all other assays above

CCCC[N+](C)(CCCC)CCCC
not listed: [4] | [9] | [12] | [14] | [15] | [16] | [17]
inactive: all other assays above

CCOC(=O)CC(C)C
not listed: [3] | [4] | [9] | [12] | [13] | [16] | [17]
inactive: all other assays above

CCCCCCCCOC(=O)c1ccc(O)cc1
not listed: [2] | [12] | [16] | [17]
inactive: all other assays above
